TDP1 cell noCPT: qHTS for Inhibitors of human tyrosyl-DNA phosphodiesterase 1 (TDP1): qHTS in cells in absence of CPT; DT40 Tdp1-/- hTDP1 cells, no CPT, ATP luminescence, 48 h; Potency, µM (highest dose often 46.2 µM), for the others: at the top dose activity change, negative = growth inhibition, usual class: inhibitors; 420,000 compounds, 15% hits; AID 686978, 2013; further: potency means the concentration at half of the fitted maximal effect; nearly all actives have a fitted effect of over 55% in size
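Luminescent ATP content (CellTiter-Glo) served as the growth readout. Knockout chicken DT40 cells expressing human TDP1 were exposed to compounds without camptothecin for a minimum 48 hr at 37 °C.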
HT1080 IDH1KD tx: toxicity to HT-1080 IDH1 knockdown cells (counter line) | AID 686971 | 360,000 compounds, 2% hits | Potency, µM (series often up to 46.1 µM), without a hit: at the top dose activity, negative = toxicity, hits mostly cytotoxic | HT-1080 IDH1 knockdown viability, ATP luminescence, 48 h;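 further: potency means the concentration at half of the fitted maximal effect; 0% = DMSO wells and -100% = cell-free medium wells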
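CellTiter-Glo luminescence after 48 h compound exposure at 37 degrees C of IDH1-knockdown HT-1080 cells in 5% FBS RPMI. %Activity scaled between DMSO wells and cell-free media wells, with curves fitted and assigned curve classes.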
TDP1 cell CPT: DT40-hTDP1 cell growth loss with CPT. chicken DT40 Tdp1-/-;hTDP1 cells + 20 nM CPT, ATP luminescence, 48 h. AID 686979. Potency, µM (top dose mostly 46.2 µM), for the others: top-dose activity change, negative = growth inhibition, actives largely listed as inhibitors. 420,000 compounds, 12% hits; further: potency means the concentration at half of the fitted maximal effect; nearly all actives have a fitted effect of over 55% in size
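Cell growth measured by CellTiter-Glo luminescence after a minimum 48 h, 37 C compound exposure with 20 nM CPT in Tdp1-knockout DT40 cells stably expressing hTDP1, seeded 400/well; qHTS titration format.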
IL-1B inflam inh: blocks inflammasome-driven IL-1 beta release; THP-1 LPS/ATP IL-1B secretion, AlphaLISA, 16 h; hits give low values; activity change, % at 57.5 µM; 360,000 compounds, 4.7% hits; AID 743279; in the data active means activity change below about -50%; inconclusive means mostly about -30% to -49%
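Secreted IL-1B measured by AlphaLISA bead assay after 16 h compound exposure of THP-1 cells; compounds (final up to 57.5 uM) added 1 h before LPS (250 ng/mL) and ATP (1.25 mM) stimulation; lower signal means less secretion.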
HT1080-NT tox: kills 2HG-producing HT-1080-NT fibrosarcoma cells; HT-1080-NT fibrosarcoma viability, CellTiter-Glo ATP luminescence, 48 h; Potency, µM (titrated, usually from 46.1 µM), for inactives: at the top dose activity, negative = less viability, actives largely listed as cytotoxic; 360,000 compounds, 1.6% hits; AID 686970;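 further: NT is the 2HG producing partner of a matched IDH1 knockdown line; potency means the concentration at half of the fitted maximal effect; 0% = DMSO-treated cells and -100% = media-only wells without cells; nearly all actives have a fitted effect of over 55% in size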
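HT-1080-NT fibrosarcoma cells (2HG-overproducing), 750 cells/well in RPMI with 5% FBS, dosed after 2 h and incubated 48 h at 37C. CellTiter-Glo luminescence normalized to DMSO and no-cell wells; concentration-response curves fitted and classed.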
ELG1 repair inh: ELG1-dependent DNA repair inhibition; HEK293T ELG1-luciferase reporter, luminescence, 16 h; DNA damage induced by 5-fluorouridine; Potency, µM (titrated, usually from 46.1 µM), without a hit: at the highest dose activity change, negative = inhibition, hits mostly inhibitors; 330,000 compounds, 2.3% hits; further: potency means the concentration at half of the fitted maximal effect; nearly all actives have a fitted effect of over 55% in size
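In this reporter screen, reduction of luminescence relative to DMSO vehicle indicated activity. Compounds and 5-fluorouridine were added together to 2,000 cells per well, incubated for 16 hr at 37 °C, then developed with ONE-Glo.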
Active calls of the source: *; ? = inconclusive; · = no result shown; ! = not confirmed by another sample; [ ] = another dose, or the depositor's remark. This is a sample that favours compounds with a hit; in the whole collection about 19% have one here. Unless noted, the call rests on the fitted dose curve; in most records, active means well fitted curve in the direction sought with a large enough effect; inconclusive means small, poorly fitted or top-dose-only effect, or another doubt; inactive means no such curve, though single readings can be large; an effect the other way counts as inactive or inconclusive. Unless noted, on the % scale 0 is the no-effect control and ±100 the full control effect.

SMILES	TDP1 cell noCPT	HT1080 IDH1KD tx	TDP1 cell CPT	IL-1B inflam inh	HT1080-NT tox	ELG1 repair inh
C[C@@H]1CCCCO[C@@H](CN(C)C(=O)CCC(F)(F)F)[C@@H](C)CN([C@H](C)CO)C(=O)c2cc(N(C)C)ccc2O1	-20%	6%	-1%	-19	6%	·
COc1ccc(-c2cc(NC(C)=O)c3ncc(-c4ccc(OC)c(OC)c4)n3c2)cc1OC	15µM*	?	18µM*	-19	?	·
COc1ccccc1N1CCN(c2csc3ccc(Cl)cc3c2=O)CC1	-18%	·	-10%	·	·	·
CN(CCOc1ccc(Cl)cc1)C(=O)c1cccc(S(=O)(=O)N2CCN(Cc3ccccc3)CC2)c1	21µM*	?	15µM*	?	?	·
COc1ccccc1-c1nc(C#N)c(N2CCCCCC2)o1	-29%	3%	-18%	-18	0%	-29%
CCn1c(SCC(=O)N2CCc3ccccc3C2)nc2c1c(=O)n(C)c(=O)n2C	-26%	3%	23µM*	51	14%	-8%
CN1OC[C@@H]2CN(S(=O)(=O)c3cccc4ccccc34)[C@H](c3ccc(-c4ccccc4)cc3)C[C@@H]21	23µM*	?	?	25	-26%	·
N#Cc1cc(Oc2cccc3cccnc23)c(-n2nnc3ccccc32)cc1C#N	7.9µM*	6.3µM*	7.1µM*	-59*	5.6µM*	?
CCCCCNC(=O)c1nc(-c2c(F)cccc2F)oc1-c1ccccc1	21µM*	-6%	?	-15	-11%	·
COC(=O)C1SCC2C(=O)N(Cc3ccc(Cl)c(Cl)c3)CC(=O)N21 (stereo unspecified)	?	0%	23µM*	-5	-7%	-5%
COc1ccc(Cl)cc1N(CC(=O)NCc1ccccn1)S(=O)(=O)c1ccc(C)cc1	?	-1%	?	-6	-11%	·
OC(c1cccc(OCc2ccccc2)c1)c1nnc(-c2ccccc2)o1 (stereo unspecified)	18µM*	?	18µM*	?	-20%	-15%
C=CCn1c(O)c(N=NC(=O)CNC(=O)Cc2ccccc2)c2ccccc21	5%	-3%	-7%	34	2%	10%
Cc1cccc(C)c1NC(=O)C1(C)CSCC(=O)N1Cc1cccc(F)c1 (stereo unspecified)	-14%	0%	13%	-20	-8%	·
CCc1ccc(OCCCCN(C)Cc2ccccc2)cc1	29µM*	-19%	?	?	-11%	-12%
Cc1noc(C)c1COC(=O)[C@@H](NC(=O)c1ccccc1)C(C)C	1%	-4%	-9%	50	-11%	-9%
CC(=O)C1=C(O)C=C2Oc3c(C(C)=O)c(O)c(C)c(O)c3C2(C)C1=O (stereo unspecified)	10%[9.04 µM]	·	-5%[9.04 µM]	·	·	·
Cc1ccc(SCC(=O)OCC(=O)NC(C)c2ccc(F)cc2)cc1 (stereo unspecified)	14%	4%	-11%	14	9%	5%
CC(CC(=O)c1ccc(F)cc1)N1CCN(c2ccccc2)CC1 (stereo unspecified)	?	3%	18µM*	-15	0%	·
O=S(=O)(Nc1ccc(Cl)cc1)c1ccc2c(c1)CCO2	?	-3%	1%	-15	-12%	-2%
CCNC(=O)CC1C(=O)N(c2ccccc2)C(=O)N1CCOC (stereo unspecified)	5%	-4%	-6%	-10	16%	-5%
Cn1c(=O)cc(OCCCC(=O)Nc2cccc(Cl)c2)c2ccccc21	?	6%	?	4	4%	·
Cc1cc(OCC(=O)Nc2ccc(CN3CCOCC3)cc2)ccc1Cl	?	-9%	-74%	-51*	-3%	-29%
c1ccc(NC2=NCCN2CCC2CCCCC2)cc1	?	-1%	23µM*	0	4%	-4%
Cc1nc2cc(NC(=O)Nc3cccc4ccccc34)ccc2n1C	6%	3%	13%	-5	6%	?
SMILES	TDP1 cell noCPT	HT1080 IDH1KD tx	TDP1 cell CPT	IL-1B inflam inh	HT1080-NT tox	ELG1 repair inh
N=c1c2cn[nH]c2nc(SCC(=O)c2ccc(Br)cc2)n1-c1ccc(Br)cc1	1%	-1%	-2%	26	-3%	4%
Cc1nn(C(=O)COc2ccccc2)c(C)c1Sc1ccccc1	-17%	·	-14%	·	·	·
Cc1ccc(-n2ncc3c(NCCO)ncnc32)cc1Cl	-13%	·	-19%	·	·	·
Nc1ccc2c(c1)C(=O)c1ccc(N)cc1-2	-22%	2%	3%	-76*	-2%	·
O=C(NNc1ccccc1[N+](=O)[O-])Nc1ccc(F)cc1	-52%	-8%	?	-3	-10%	0%
CC(C)(C)C(=O)N1CCN(c2nc3ccc(Br)cc3s2)CC1	16µM*	-6%	16µM*	-2	-12%	?
O=C(CCN1C(=O)/C(=C\c2ccccc2)SC1=S)N1CCCCC1	10µM*	?	9.2µM*	-100*	-1%	?
CC(C)CCC(O)(CCC(C)C)C(=O)NN1CCCCC1	0%	8%	-25%	17	5%	7%
CCOC(=O)Cc1csc(NC(=O)c2ccc(S(=O)(=O)N3CCCCC3)cc2)n1	?	-7%	-23%	-5	-18%	-34%
CC(=O)N1c2ccc(S(=O)(=O)NCC3CCC(C(=O)Nc4ccc(C)c(C)c4)CC3)cc2CC1C (stereo unspecified)	23µM*	·	16µM*	·	·	·
Cc1cccc(OCC(=O)Nc2ccc(N3CCN(C(=O)c4ccccc4)CC3)cc2)c1	15µM*	5%	?	-68*	2%	18µM*
O=C(COc1ccc(Br)cc1)N(Cc1ccccc1)c1ccccn1	-107%	-11%	6%	-10	3%	-1%
CCCOc1ccc(-c2csc(N)n2)cc1[N+](=O)[O-]	10µM*	11%	15µM*	-28	1%	?
COc1ccccc1NC(=O)C(C)OC(=O)/C=C/c1ccc2ccccc2n1 (stereo unspecified)	?	-3%	29µM*	7	1%	?
COC(c1ccc(Cl)cc1)(c1ccc(Cl)cc1)C(Oc1nc(C)cc(C)n1)C(=O)O (stereo unspecified)	15µM*	-9%	?	36	-20%	19%
Cn1nc(-c2ccc(OCC(=O)Nc3ccc(Cl)cc3)cc2)c2ccccc2c1=O	21µM*	·	?	·	·	·
CC1=CC(C)(C)NC(=S)N1c1cccc2ccccc12	26µM*	1%	?	0	6%	-9%

Source: PubChem BioAssay
